# Screening data as filed in PubChem.
# In the library only some 11% were active in any assay of this set; here they are far more common.
# AmpC detergent: blocks E. coli AmpC beta-lactamase in detergent assay | P00811 | AmpC hydrolysis of nitrocefin, absorbance 480 nm, 0.01% Triton | Potency, µM (series often up to 114 µM), for inactives: top-dose activity change, negative = inhibition, usual class: inhibitors | 0.041% of 370,000 active | AID 485294;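 also: 0% = no-compound wells and -100% = no-enzyme wells; nearly all actives have a fitted effect of over 25% in size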
# Target sequence (P00811 whole entry, looked up): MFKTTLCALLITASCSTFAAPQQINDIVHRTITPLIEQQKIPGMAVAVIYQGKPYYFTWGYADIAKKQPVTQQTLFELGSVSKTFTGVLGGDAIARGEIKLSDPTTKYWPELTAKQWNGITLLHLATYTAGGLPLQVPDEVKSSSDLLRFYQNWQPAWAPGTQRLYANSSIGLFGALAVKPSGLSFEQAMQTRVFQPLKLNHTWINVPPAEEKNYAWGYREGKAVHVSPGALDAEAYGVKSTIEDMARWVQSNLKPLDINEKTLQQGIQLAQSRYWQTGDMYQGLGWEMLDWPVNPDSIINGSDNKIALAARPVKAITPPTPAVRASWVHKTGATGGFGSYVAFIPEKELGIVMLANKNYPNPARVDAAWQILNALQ
#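 AmpC (5.3 nM in the dispensed reagent) in 20 mM phosphate pH 7.0 with 0.01% (detergent screen) or 0.0001% Triton X-100 was preincubated with compounds for 15 min at room temperature. Nitrocefin was then added from an 800 uM solution, and hydrolysis was followed at 480 nm.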
# Pf growth 48h: P. falciparum growth inhibition at 48 hours (one generation); P. falciparum luciferase growth in erythrocytes, 48 h; Potency, µM (doses to about 28.7 µM), without a hit: at the highest dose activity change, negative = inhibition, most hits filed as inhibitors; 5.9% of 310,000 active; AID 504832
#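 Luciferase-expressing parasites in RBCs, 2% Hct / 0.1% parasitemia final; RPMI 1640 + 0.5% Albumax; 37 C, 5% CO2, one generation; luminescence read-out, lower signal = inhibition.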
# Pf growth 96h: P. falciparum growth inhibition at 96 hours; 6.9% of 320,000 active; P. falciparum luciferase reporter growth, 96 h; AID 504834; Potency, µM (highest dose often 28.7 µM), for inactives: top-dose activity change, negative = inhibition, usual class: inhibitors
#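 Two parasite generations (96 h, 37 C, 5% CO2) of compound exposure in infected erythrocytes (0.05% parasitemia, 2% hematocrit). Luciferase-reporter P. falciparum; decreased luminescence indicates inhibited growth, aimed at apicoplast-acting delayed death.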
# AmpC no deterg: AmpC beta-lactamase inhibition without detergent; Potency, µM (top dose mostly 57.1 µM), for the others: at the highest dose activity change, negative = inhibition, usual class: inhibitors; P00811; 0.52% of 330,000 active; AmpC nitrocefin hydrolysis, absorbance 480 nm, 0.0001% Triton; AID 485341;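 also: plate controls were no compound for no effect and no enzyme for full effect; nearly all actives have a fitted effect of over 20% in size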
#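 20 mM phosphate pH 7.0 + 0.01% (detergent screen) or 0.0001% Triton X-100; 5.3 nM AmpC reagent; cpd preinc 15 min RT; nitrocefin (800 uM stock) to start; A480 q20 s × 4 min; Activity was normalised to no-enzyme and no-compound control wells.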
# AMA1-RON2 inh: AMA1-RON2 (P. falciparum) interaction inhibition | AlphaScreen AMA1-biotinylated RON2 peptide binding | Potency, µM (highest dose often 58.2 µM), inactives show at the highest dose activity change, negative = inhibition, hits mostly inhibitors | 0.2% of 360,000 active;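 also: 0% = vehicle wells and -100% = peptide control; nearly all actives have a fitted effect of over 45% in size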
#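 AMA1 (3D7) with his tag at 25 nM final met compounds first, then biotinylated RON2 peptide at 25 nM; detection used donor plus acceptor beads, 10 µg/mL apiece, read by AlphaScreen after 30 min at room temperature.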
# HCV inhibitor: HCV inhibition; Huh7.5.1 HCVcc-Cre infection, luciferase reporter, 44 h; Potency, µM (doses to about 41.8 µM), without a hit: at the top dose activity change, negative = inhibition, actives largely listed as inhibitors; 3.4% of 340,000 active
#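 A cell-based infection assay in which seeded cells (1,000 per well) receive test compound after 4 h, are inoculated with HCVcc-Cre at approximately 0.5 moi, and are incubated 44 h before luminescence detection.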
# * marks the source's active call; other numbers are inactive results; ? = inconclusive; nt = no result shown; [ ] = another dose, or the depositor's remark. Calls follow the shape of the dose curve; as a rule, active = well fitted curve in the direction sought with a large enough effect; inconclusive = small, poorly fitted or top-dose-only effect, or another doubt; inactive = no such curve, though single readings can be large; an effect the other way counts as inactive or inconclusive. Unless noted, % is scaled to controls: 0 for no effect and ±100 for the full control effect; potency is read from the fitted curve at half-maximal effect.
SMILES,AmpC detergent,Pf growth 48h,Pf growth 96h,AmpC no deterg,AMA1-RON2 inh,HCV inhibitor
CCC(=O)N1CCc2cc(S(=O)(=O)NC(Cc3ccccc3)C(=O)NCc3ccc(F)cc3)ccc21 (stereo unspecified),-1%,nt,nt,nt,nt,nt
O=S(=O)(Nc1nc2ccccc2nc1-[n+]1cccc(N=C([O-])c2ccccc2Cl)c1)c1ccccc1,6%,8.3µM*,8.3µM*,86%,nt,nt
COc1cc2cc(CN(CCc3ccccc3C)C(=S)NCCCN3CCOCC3)c(=O)[nH]c2cc1OC,1%,7.4µM*,322%,213%,0%,?
COc1ccc(NC(=O)COc2ccccc2Cc2ccccc2)cc1S(N)(=O)=O,-10%,?,?,45%,3%,10µM*
Cc1cccc(N2C(=O)CCSC23C(=O)N(Cc2ccc(F)cc2)c2ccccc23)c1 (stereo unspecified),4%,nt,nt,nt,nt,nt
COc1ccc(S(=O)(=O)N2CCC(C(=O)Nc3ccccc3)CC2)cc1OC,12%,nt,nt,nt,nt,nt
Cc1ccc(C)c(CN2CCC(CNC(=O)Nc3ccc(Cl)cc3)CC2)c1,-4%,7%[0.00184 µM],?,32%,2%,-6%
COc1ccc(C2C(C(=O)OCC3CCCO3)=C(C)NC3=C2C(=O)CC(c2ccco2)C3)cc1O (stereo unspecified),-10%,?,10µM*,32%,2%,-5%
CC(SCc1ccccc1)C(=O)N/N=C/c1ccc(OCC(=O)NCc2ccco2)cc1 (stereo unspecified),-9%,4%,1.7µM*,-22%,7%[2.32 µM],11µM*
CCCCS(=O)(=O)c1sc2nc3c(cc2c1N)CCCC3,?,-11%,?,-24%,6µM*,-18%
O=C(CSc1nc(-c2ccco2)cc(C(F)(F)F)n1)Nc1ccc2c(c1)OCO2,-7%,-1%,7%,-36%,-9%,3.5µM*
CCn1cc(C(=O)N2CCc3ccccc3C2)c(=O)c2cc(S(=O)(=O)N3CCCCC3)ccc21,-14%,?,-26%,209%,nt,nt
CC(=O)N1CCc2cc(Br)cc(S(=O)(=O)CCC(=O)N3CCN(c4ccc(F)cc4)CC3)c21,-8%,nt,nt,nt,nt,nt
CCOc1ccc(NC(=S)N=Nc2c(O)[nH]c3ccccc23)cc1,-3%,?,1.7µM*,-57%,49%,13µM*
CC1=C(c2ccc(C)c(C)c2)S(=O)(=O)N=C1N1CCC(C(=O)NCc2ccc(C)o2)CC1,2%,nt,nt,nt,nt,nt
CCNC(=S)N=Nc1c(O)[nH]c2ccc([N+](=O)[O-])cc12,-1%,?,6.6µM*,-33%,69%,-14%
CN(C)c1ccc(C2C=C(c3ccccc3)Nc3nnnn32)cc1 (stereo unspecified),10%,nt,nt,nt,nt,nt
CN(Cc1ccccc1)C(=O)c1ccc(NC(=O)Cc2cccc(NC(=O)C3CCCN(C(=O)C4CCC4)C3)c2)cc1 (stereo unspecified),4%,9.3µM*,?,82%,7%,17%
Cc1oc2c(cc(NS(=O)(=O)c3cccs3)c3ccccc32)c1C(=O)OC(C)C,-2%,?,9.3µM*,-28%,-10%,-24%
CC(C)c1noc(-c2ccccc2OCC(=O)Nc2ccc([N+](=O)[O-])cc2)n1,-3%,nt,nt,nt,nt,nt
Cc1ccc(NC(=O)C2CCCN(S(=O)(=O)c3cccc4nsnc34)C2)c(C)c1 (stereo unspecified),2%,nt,nt,nt,nt,nt
CC1(C)N=C(N)N=C(N)N1c1cccc(C#N)c1,nt,nt,nt,nt,6%,?
CCC(C)(C)NC(=O)CN(C(=O)CCC(=O)Nc1nccs1)c1ccccc1C,0%,-24%,10µM*,11%,-21%,26%
O=C(N1CCOCC1)n1nnc2ccccc21,45µM*,?,0%,13µM*,-10%,24%
COc1ccc(-c2nn(Cc3ccccc3)cc2C(=O)N2CCN(c3ncccn3)CC2)cc1,-16%,13µM*,?,133%,-8%,5%
SMILES,AmpC detergent,Pf growth 48h,Pf growth 96h,AmpC no deterg,AMA1-RON2 inh,HCV inhibitor
CC(C)(C)c1cc(C(=O)Nc2ccc(F)cc2)n(Cc2ccc(F)cc2)n1,-6%,10µM*,12µM*,-33%,13%,11µM*
CCN1CCN(c2ccc(S(=O)(=O)N3CCCCC3)cc2NC(=O)CC(C)c2ccccc2)CC1 (stereo unspecified),?,9.3µM*,?,200%,18%,-10%
CCCSCCCNC(=O)Cn1c(-c2cccs2)cc2ccccc21,-4%,nt,nt,nt,nt,nt
CCc1nnc(NC(=O)CSc2nnc3ncccn23)s1,4%,10%,nt,0.32µM*,16%,4%
Cc1ccc(-c2[nH]ncc2C(=O)c2ccc(Br)cc2)c(O)c1,4%,?,?,-44%,72%,-5%
Cc1cccc(NS(=O)(=O)c2ccc(C)c(C(=O)NCC(c3ccco3)N3CCCCC3)c2)c1 (stereo unspecified),?,13µM*,?,12%,-14%,?
CCc1cc2c(=O)c(Oc3ccccc3F)c(C)oc2c(CN(C)C)c1O,3%,8.3µM*,21%,-37%,-4%,13%
O=C(Cn1nc(-c2ccccc2)c2cnc3ccc(F)cc3c21)NC1CCCC1,-2%,nt,nt,nt,nt,nt
CCOc1ccccc1NC(=O)c1nc(S(=O)(=O)Cc2cccc(C)c2)ncc1Cl,-11%,25%,-28%,-18%,0%,2.8µM*
CCC1SC2=NC(C)=C(C(=O)OCCOC)C(/C=C/c3ccccc3OC)N2C1=O (stereo unspecified),-2%,?,-28%,84%,-7%,-22%
COc1ccccc1NC(=O)C1=C(C)NC2=C(C(=O)CC(c3ccc(OC)c(OC)c3)C2)C1c1coc2ccccc2c1=O (stereo unspecified),-15%,12µM*,0%,242%,0%,29%
O=C(Nc1cnn(Cc2ccc(F)cc2)c1)c1cc(-c2cccs2)on1,?,nt,?,-32%,-9%,8.9µM*
COC(=O)c1cc(S(=O)(=O)NCc2cccc(Br)c2)c[nH]1,-12%,9%,9.3µM*,-23%,-2%,-2%
Cc1ccccc1-n1c(SCC(=O)Nc2ccc(Cl)cc2Cl)nc(O)cc1=O,8%,nt,nt,nt,nt,nt
CCCCSCCCNC(=O)CN1C(=O)COc2ccc(S(=O)(=O)N3CCC(C)CC3)cc21,-5%,nt,nt,nt,nt,nt
CNC(=O)COc1ccc(Nc2nnc(-c3ccc(C)c(S(=O)(=O)NC(C)(C)C)c3)c3ccccc23)cc1,-2%,nt,nt,nt,nt,nt
